Measured values published in the supplement of paper PMC10849652.
Targets with a hit are over-represented here; the source holds about 8,800 in all. About 0.5% of all pairs of compound and target were hits.

Columns and labels:
Assay in all cases: log2 fold change, soluble protein after heating vs DMSO (PISA); higher = thermal stabilisation; K562 lysate, 10 uM; active = over 0.2 and 3.5 SD of the protein, either way, in both replicates (recomputed)
[1] = compound: O=C(CCCCCCC(=O)Nc1ccccc1)NO [vorinostat]
In short: (§1)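 The values are log-two fold changes in thermal stability compared with solvent controls and come from duplicates. They were obtained by TMTpro 16plex LC-MS/MS, with channel sums equalised, on the supernatant after 21,000xg for 90 min. That supernatant came from crude K562 extract at 1 mg/mL protein treated with 10 μM compound for 30 min, heated for 3 min across 48°C-58°C, pooled and brought to 0.5% NP-40 at 4°C.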

[2] = compound: O=C(O)c1ccc2c(c1)nc(Nc1cccc(Cl)c1)c1ccncc12 [silmitasertib]
In short: as §1

[3] = compound: O=C1NC(=O)C(c2cnc3ccccn23)=C1c1cn2c3c(cc(F)cc13)CN(C(=O)N1CCCCC1)CC2
In short: as §1

[4] = compound: NCC(=O)Nc1ccc(-n2nc(C(F)(F)F)cc2-c2ccc3c(ccc4ccccc43)c2)cc1
In short: as §1

[5] = compound: c1cn2cc(-c3ccc4cn[nH]c4c3)nc(Nc3ccc(N4CCOCC4)cc3)c2n1 [entospletinib]
In short: as §1

Measured: log2 fold change

ALDH3A1 (UniProt P30838)
UniProt P30838, sequence (P30838 whole entry, looked up): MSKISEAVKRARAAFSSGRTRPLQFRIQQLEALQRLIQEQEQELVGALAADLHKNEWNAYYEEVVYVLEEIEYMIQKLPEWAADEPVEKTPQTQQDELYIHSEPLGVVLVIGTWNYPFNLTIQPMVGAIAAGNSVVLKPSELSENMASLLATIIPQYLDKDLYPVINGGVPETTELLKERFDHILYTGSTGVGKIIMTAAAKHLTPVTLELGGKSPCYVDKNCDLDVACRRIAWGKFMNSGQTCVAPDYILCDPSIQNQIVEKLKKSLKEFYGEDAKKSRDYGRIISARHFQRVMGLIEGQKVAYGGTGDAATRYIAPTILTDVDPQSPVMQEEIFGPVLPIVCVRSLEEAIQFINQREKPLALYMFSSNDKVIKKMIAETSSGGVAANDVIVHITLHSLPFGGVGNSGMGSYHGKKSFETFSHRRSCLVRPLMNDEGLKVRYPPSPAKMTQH
inactive: [1] 0.145 | [2] -0.113 | [3] 0.023

ANKRD44 isoform 2 (UniProt Q8N8A2)
UniProt Q8N8A2, sequence (Q8N8A2 whole entry, looked up): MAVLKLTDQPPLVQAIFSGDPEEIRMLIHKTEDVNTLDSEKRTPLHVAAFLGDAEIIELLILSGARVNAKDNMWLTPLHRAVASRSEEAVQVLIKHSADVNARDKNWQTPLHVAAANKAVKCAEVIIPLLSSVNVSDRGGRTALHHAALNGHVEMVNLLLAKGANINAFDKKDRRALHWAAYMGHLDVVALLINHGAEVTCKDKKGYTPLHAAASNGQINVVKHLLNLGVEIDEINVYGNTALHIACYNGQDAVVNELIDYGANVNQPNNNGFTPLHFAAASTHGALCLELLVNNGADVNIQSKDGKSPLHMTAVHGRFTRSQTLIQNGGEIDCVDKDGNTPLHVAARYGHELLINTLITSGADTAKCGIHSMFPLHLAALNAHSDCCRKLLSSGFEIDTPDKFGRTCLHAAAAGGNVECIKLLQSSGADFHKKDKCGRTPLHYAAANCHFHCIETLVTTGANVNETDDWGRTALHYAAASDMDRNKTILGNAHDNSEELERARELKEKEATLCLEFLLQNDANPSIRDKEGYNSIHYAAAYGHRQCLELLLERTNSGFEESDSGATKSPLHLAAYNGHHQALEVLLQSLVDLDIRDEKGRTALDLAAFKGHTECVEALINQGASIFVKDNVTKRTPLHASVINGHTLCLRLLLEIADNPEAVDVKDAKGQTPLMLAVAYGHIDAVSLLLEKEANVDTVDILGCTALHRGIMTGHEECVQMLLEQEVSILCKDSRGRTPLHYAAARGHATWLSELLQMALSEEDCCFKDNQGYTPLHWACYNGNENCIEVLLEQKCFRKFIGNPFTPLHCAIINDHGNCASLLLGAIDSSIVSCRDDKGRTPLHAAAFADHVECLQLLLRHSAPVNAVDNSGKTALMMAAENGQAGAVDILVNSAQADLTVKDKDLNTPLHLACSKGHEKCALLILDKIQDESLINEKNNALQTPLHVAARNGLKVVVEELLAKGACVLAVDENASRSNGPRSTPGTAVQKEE
inactive: [4] 0.127 | [1] 0.073 | [2] 0.005 | [5] -0.115

ALKBH4 (UniProt Q9NXW9)
UniProt Q9NXW9, sequence (Q9NXW9 whole entry, looked up): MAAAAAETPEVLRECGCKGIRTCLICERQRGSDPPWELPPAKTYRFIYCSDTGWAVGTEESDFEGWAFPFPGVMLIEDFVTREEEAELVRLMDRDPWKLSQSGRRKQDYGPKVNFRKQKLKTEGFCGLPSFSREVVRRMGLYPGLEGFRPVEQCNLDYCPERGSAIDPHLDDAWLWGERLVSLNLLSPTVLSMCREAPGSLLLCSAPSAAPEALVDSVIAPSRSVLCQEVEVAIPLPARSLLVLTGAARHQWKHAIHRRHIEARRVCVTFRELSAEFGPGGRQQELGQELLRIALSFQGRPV
active: [1] 0.264
inactive: [4] 0.061 | [2] -0.032 | [3] -0.088 | [5] -0.012

ASCC2 (UniProt Q9H1I8)
UniProt Q9H1I8, sequence (Q9H1I8 whole entry, looked up): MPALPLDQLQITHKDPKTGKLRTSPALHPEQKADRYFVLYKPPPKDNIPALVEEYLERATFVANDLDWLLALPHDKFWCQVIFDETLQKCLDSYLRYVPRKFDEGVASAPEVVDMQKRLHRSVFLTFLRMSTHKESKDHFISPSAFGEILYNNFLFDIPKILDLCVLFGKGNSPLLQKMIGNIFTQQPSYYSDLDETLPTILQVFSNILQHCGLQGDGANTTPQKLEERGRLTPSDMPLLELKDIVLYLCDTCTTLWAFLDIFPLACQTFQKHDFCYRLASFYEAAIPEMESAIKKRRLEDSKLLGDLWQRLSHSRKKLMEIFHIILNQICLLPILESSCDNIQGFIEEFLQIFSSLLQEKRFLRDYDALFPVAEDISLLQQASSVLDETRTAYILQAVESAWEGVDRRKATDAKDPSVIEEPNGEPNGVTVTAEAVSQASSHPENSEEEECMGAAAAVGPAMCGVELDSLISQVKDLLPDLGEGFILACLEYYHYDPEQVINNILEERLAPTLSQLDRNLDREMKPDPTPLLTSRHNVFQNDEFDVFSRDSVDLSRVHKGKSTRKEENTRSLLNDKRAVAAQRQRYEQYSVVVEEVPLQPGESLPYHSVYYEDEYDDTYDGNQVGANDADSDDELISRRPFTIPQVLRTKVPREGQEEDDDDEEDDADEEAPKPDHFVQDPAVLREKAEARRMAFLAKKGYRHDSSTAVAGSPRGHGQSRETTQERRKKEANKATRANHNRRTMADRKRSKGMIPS
inactive: [4] -0.008 | [1] -0.048 | [2] 0.077 | [3] 0.026 | [5] -0.017

AARS2 (UniProt Q5JTZ9)
UniProt Q5JTZ9, sequence (Q5JTZ9 whole entry, looked up): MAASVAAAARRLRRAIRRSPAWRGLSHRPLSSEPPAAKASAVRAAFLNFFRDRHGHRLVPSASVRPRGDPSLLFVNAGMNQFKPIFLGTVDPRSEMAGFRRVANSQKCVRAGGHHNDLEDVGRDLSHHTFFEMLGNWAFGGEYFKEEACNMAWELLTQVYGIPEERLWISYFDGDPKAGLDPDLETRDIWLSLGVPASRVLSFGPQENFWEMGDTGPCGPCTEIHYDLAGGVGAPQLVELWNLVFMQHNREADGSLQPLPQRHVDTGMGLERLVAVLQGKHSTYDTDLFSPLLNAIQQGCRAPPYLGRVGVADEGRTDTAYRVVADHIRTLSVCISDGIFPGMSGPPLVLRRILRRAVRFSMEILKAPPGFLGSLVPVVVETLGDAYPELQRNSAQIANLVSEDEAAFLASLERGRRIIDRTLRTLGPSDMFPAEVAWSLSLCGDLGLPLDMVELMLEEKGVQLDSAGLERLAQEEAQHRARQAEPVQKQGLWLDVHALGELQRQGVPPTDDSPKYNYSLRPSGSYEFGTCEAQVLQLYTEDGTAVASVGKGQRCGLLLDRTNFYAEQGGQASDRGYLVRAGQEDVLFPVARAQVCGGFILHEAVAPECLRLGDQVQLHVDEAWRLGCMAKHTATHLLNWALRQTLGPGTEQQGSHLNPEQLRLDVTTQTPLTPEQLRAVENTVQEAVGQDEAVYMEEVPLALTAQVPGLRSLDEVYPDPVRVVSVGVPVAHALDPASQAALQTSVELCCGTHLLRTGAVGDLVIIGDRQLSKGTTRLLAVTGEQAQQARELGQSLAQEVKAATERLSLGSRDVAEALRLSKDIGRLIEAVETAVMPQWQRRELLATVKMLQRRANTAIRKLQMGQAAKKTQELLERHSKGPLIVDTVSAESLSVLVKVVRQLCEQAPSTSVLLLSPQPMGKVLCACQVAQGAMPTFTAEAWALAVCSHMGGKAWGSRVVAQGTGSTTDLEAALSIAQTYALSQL
inactive: [4] -0.004 | [2] 0.085 | [3] 0.028 | [5] 0.035
active: [1] -0.243

ACADM isoform 2 (UniProt P11310)
UniProt P11310, sequence (P11310 whole entry, looked up): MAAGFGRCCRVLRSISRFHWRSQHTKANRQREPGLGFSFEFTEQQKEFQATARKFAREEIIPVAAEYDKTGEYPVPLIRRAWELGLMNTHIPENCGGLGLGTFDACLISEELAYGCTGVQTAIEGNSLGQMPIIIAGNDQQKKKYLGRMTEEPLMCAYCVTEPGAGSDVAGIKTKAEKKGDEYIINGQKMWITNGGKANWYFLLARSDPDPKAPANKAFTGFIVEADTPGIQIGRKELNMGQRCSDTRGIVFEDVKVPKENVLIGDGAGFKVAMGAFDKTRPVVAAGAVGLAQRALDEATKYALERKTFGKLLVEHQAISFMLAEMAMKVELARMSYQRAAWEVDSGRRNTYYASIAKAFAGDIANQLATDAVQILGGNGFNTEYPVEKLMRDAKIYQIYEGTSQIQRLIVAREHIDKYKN
inactive: [4] -0.015 | [2] -0.015 | [3] 0.023 | [5] 0.016
active: [1] 0.344

AP5B1 (UniProt Q2VPB7)
inactive: [1] -0.062 | [2] 0.044 | [3] -0.094 | [5] 0.022

AGPS (UniProt O00116)
active: [1] 0.365
inactive: [4] -0.015 | [2] -0.007 | [3] -0.007 | [5] -0.005

ACBD6 (UniProt Q9BR61)
UniProt Q9BR61, sequence (Q9BR61 whole entry, looked up): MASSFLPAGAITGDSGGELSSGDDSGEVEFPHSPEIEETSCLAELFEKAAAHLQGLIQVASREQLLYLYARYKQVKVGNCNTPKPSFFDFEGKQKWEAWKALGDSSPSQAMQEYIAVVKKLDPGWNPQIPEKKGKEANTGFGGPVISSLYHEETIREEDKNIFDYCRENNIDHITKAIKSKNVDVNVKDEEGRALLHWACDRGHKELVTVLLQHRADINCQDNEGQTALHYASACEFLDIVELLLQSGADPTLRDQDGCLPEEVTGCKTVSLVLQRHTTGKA
inactive: [4] -0.009 | [2] 0.003 | [3] 0.028 | [5] -0.028
active: [1] -0.298

ARMCX5 (UniProt Q6P1M9)
UniProt Q6P1M9, sequence (Q6P1M9 whole entry, looked up): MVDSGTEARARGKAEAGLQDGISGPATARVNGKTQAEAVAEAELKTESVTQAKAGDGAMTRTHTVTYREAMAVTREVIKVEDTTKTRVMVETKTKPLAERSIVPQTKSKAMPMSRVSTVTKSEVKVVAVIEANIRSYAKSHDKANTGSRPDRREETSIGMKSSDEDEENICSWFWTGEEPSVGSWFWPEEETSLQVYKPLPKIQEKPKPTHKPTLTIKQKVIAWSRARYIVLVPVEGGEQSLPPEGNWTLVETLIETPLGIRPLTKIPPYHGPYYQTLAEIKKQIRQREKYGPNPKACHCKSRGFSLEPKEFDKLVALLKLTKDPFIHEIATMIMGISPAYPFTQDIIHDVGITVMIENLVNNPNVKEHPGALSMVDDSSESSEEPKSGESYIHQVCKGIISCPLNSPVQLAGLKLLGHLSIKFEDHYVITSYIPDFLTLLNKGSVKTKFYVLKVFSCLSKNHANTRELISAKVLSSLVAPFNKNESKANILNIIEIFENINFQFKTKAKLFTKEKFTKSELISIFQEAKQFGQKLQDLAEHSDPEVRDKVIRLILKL
inactive: [4] -0.233 | [1] 0.102 | [2] 0.013 | [5] 0.088
